High-throughput results deposited in PubChem BioAssay by The Scripps Research Institute Molecular Screening Center.
Rows were chosen to be rich in hits. Some 4.1% of all compounds tested hit in one or more screens of this group.
ssDAF-12 act = activates DAF-12 receptor from parasite S. stercoralis. HEK293 ssDAF-12/GRIP1 lit1-tk-luc reporter, luminescence; % of 3 µM dafachronic acid response. activation, % at 6.8 µM. actives 1% (n = 370,000). AID 652126;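 active means activation above the mean over all tested compounds plus 3 SD, cut at about 0.9% in these data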
DAX1 inh-1 = NR0B1 (DAX1) inhibition; P51843; HEK293 Gal4-DAX1 luciferase reporter, luminescence; inhibition, % at 6.75 µM; actives 0.99% (n = 340,000); AID 504766;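 active means inhibition above the mean over all tested compounds plus 3 SD, cut at about 4.2% in these data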;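 further: inhibition shows as a rise in luminescence from relieved DAX1 repression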
hcDAF-12 act = activators of H. contortus DAF-12 nuclear receptor; HEK293 hcDAF-12 lit1-tk-luc reporter, luminescence; 0% DMSO, 100% Δ7-dafachronic acid; activation, % at 6.8 µM; actives 1.4% (n = 370,000);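 active means activation above the mean of all tested compounds plus 3 SD, cut at about 5.5% in these data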
hgDAF-12 ag = hgDAF-12 agonism, primary luciferase screen; HEK293 GAL4-hgDAF12 UAS-luciferase reporter, agonist luminescence; normalized to butyrate control; activation, % at 6.8 µM; actives 1.8% (n = 370,000); AID 687014;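 active means activation above a cutoff set at the mean of all screened compounds plus 3 SD, cut at about 10% in these data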
DAX1 inh-2 = inhibitors of DAX1 repression of SF-1 activated StAR promoter; HEK293T StAR-luciferase reporter, SF-1/DAX-1 repression relief; inhibition, % at 6.8 µM; actives 1.1% (n = 370,000);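 active means inhibition above the mean over all tested compounds plus 3 SD, cut at about 3.6% in these data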;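 further: higher inhibition means more luminescence from relief of DAX-1 repression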
DAX1 inh confirm = NR0B1 (human) inhibition, confirmation | shares compounds with DAX1 inh-2 | HEK293T StAR-promoter luciferase reporter, SF-1/DAX-1 repression | inhibition, % at 6.8 µM | actives 87% (n = 2,400);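 active means inhibition above the average of every tested compound plus 3 SD, cut at about 3.8% in these data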;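 further: active compounds raise luminescence by relieving repression of the StAR reporter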
Target sequence (P51843 whole entry, looked up): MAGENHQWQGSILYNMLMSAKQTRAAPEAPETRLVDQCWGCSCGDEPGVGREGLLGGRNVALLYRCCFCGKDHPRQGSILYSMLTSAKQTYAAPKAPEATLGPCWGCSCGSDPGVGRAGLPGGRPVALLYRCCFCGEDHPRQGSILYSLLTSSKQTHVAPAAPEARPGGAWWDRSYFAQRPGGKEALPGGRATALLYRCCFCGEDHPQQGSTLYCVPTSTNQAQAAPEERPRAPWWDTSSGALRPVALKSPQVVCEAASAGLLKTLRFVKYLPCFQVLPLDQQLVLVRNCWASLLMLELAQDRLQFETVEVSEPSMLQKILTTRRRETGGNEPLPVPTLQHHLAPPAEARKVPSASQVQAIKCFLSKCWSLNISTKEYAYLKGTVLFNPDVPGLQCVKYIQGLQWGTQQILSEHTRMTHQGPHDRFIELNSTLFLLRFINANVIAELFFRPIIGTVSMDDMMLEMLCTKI
SF1 mutant ctr = nonselective inhibitor or artifact in SF-1 mutant DAX1 counter-screen | actives 78% (n = 2,400) | HEK293 StAR-luciferase, SF-1 AF2 mutant, luminescence | inhibition, % at 6.8 µM | shares compounds with DAX1 inh-2;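 active means inhibition above the mean of all tested compounds plus 3 SD, cut at about 3% in these data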
Of the large screens only hits and unclear results are named; the others gave an inactive call (follow-up assays come after a bar, where shown).

CC(C)N(CCNC(=O)c1ccc(OCC2CCCO2)cc1)C(C)C (stereo not drawn)	none
O=C(Nc1ccc(N2CCCC2)cc1)c1ccccc1F	hgDAF-12 ag 13, DAX1 inh-2 4.5 | DAX1 inh confirm 7.1 | SF1 mutant ctr 3.5
CC(C)(C)Cc1c(-c2ccc(Br)cc2)nc2ccc(Br)cn12	none
NC(=O)[C@@H]1CCCN1C(=O)[C@H]1O[C@@H](n2ccc(N)nc2=O)[C@H](O)[C@@H]1O	none (no result: DAX1 inh-1)
CCC(=O)Nc1sc(C(=O)Nc2ccccc2F)c(C)c1C(=O)OC	hgDAF-12 ag 13.1, DAX1 inh-2 5.9 | DAX1 inh confirm 12.8 | SF1 mutant ctr 6.3
O=C(NCCc1ccc(F)cc1)NC12CC3CC(CC(C3)C1)C2	DAX1 inh-2 8.3 | DAX1 inh confirm 10.4 | SF1 mutant ctr 7.6
O=C(CC[C@H]1O[C@@H](n2cnc3c(NC(=O)c4ccccc4)ncnc32)[C@H](O)[C@@H]1O)NCC1CCCCC1	none (no result: DAX1 inh-1)
COc1cccc(OCc2nc3ccccc3[nH]2)c1	DAX1 inh-2 5.5 | DAX1 inh confirm 6.3 | SF1 mutant ctr 7.0
c1ccc2cc(OCc3nc4ccccc4[nH]3)ccc2c1	hgDAF-12 ag 11, DAX1 inh-2 4.8 | DAX1 inh confirm 15 | SF1 mutant ctr 7.6
COc1cccc(/C=C/C(=O)NNC(=O)c2ccco2)c1OC	DAX1 inh-2 4.9 | DAX1 inh confirm 9.1 | SF1 mutant ctr 6.5
FC(F)(F)c1cccc(OCc2noc(-c3ccsc3)n2)c1	DAX1 inh-1 5.5
Cc1ccc(CNc2ncccc2-c2nc3cc(Cl)ccc3o2)cc1	none
O=C(c1cccs1)N1CCN(C(=O)c2cn(-c3ccccc3)nc2-c2ccccc2)CC1	DAX1 inh-2 7.7 | DAX1 inh confirm 5.8 | SF1 mutant ctr 3.4
CC(=NNc1ccc2ccccc2n1)c1ccccc1O	DAX1 inh-2 5.9 | DAX1 inh confirm inactive | SF1 mutant ctr inactive
CCOC(=O)Cc1c(C)nc(SC)[nH]c1=O	hgDAF-12 ag 11
O=C(Nc1ccc(N2CCOCC2)c(F)c1)c1cccs1	DAX1 inh-2 10 | DAX1 inh confirm 11 | SF1 mutant ctr 7.4
CCN1CCN(Cc2ccc(NC(=O)Nc3ccccc3Cl)cc2)CC1	DAX1 inh-1 4.6, hgDAF-12 ag 11, DAX1 inh-2 5.4 | DAX1 inh confirm 11 | SF1 mutant ctr 8.6
CCOc1ccc(CCNC(=O)Cc2ccccc2)cc1OCC	none (no result: DAX1 inh-1, DAX1 inh-2)
CC(C)/C=C/CN1CCCC(N2CCN(c3cccc(Cl)c3)CC2)C1 (stereo not drawn)	none
Cc1occc1C(=O)N/N=C/c1c[nH]c2ccccc12	none (no result: ssDAF-12 act, hcDAF-12 act, hgDAF-12 ag, DAX1 inh-2)
Cc1cccc(NNC(=S)Nc2c(C)cccc2C)c1	none
CCn1ccc(C(=O)Nc2ncc(C)s2)n1	DAX1 inh-2 8.9 | DAX1 inh confirm 9.4 | SF1 mutant ctr 4.4
Cc1ccccc1-c1ccc2c(c1)[C@@H]1C[C@H]3[C@@H](CN1CC2)[C@H](C)OC(C1CCCCC1)N3C (stereo partly drawn)	none (no result: DAX1 inh-1)
CCCn1c2ccccc2c2nc3ccccc3nc21	none
CSc1ccccc1OCc1cc(C(=O)N(C)Cc2ccc3nsnc3c2)no1	hgDAF-12 ag 11, DAX1 inh-2 5.3 | DAX1 inh confirm 6.5 | SF1 mutant ctr 3.1
Cn1c(NCc2ccccc2Cl)nc2ccccc21	DAX1 inh-1 8.2, DAX1 inh-2 6.5 | DAX1 inh confirm 9.7 | SF1 mutant ctr 5.9
COc1ccc(OCc2nc3ccccc3[nH]2)cc1	DAX1 inh-2 5.7 | DAX1 inh confirm 13 | SF1 mutant ctr 8.4
CCOc1ccc(N(CC(=O)Nc2c(C)n(C)n(-c3ccccc3)c2=O)S(=O)(=O)c2ccc(C(C)(C)C)cc2)cc1	none (no result: DAX1 inh-1)
O=C(c1ccccc1)c1cc2cc(Cl)ccc2[nH]1	none
Cc1nc2ccc(NC(=O)C3=NN(C)C(=O)CC3)cc2s1	DAX1 inh-2 7.5 | DAX1 inh confirm inactive | SF1 mutant ctr 3.4
CCC[C@H]1[C@@H](OC(=O)NCc2cccnc2)CC[C@@]23CCCN2C(=O)CCC[C@@H]13	none (no result: DAX1 inh-1, DAX1 inh-2)
CCN(CC)CCCn1c2c(c(SCC(=O)Nc3ccc(F)c(F)c3)nc1=O)CCC2	DAX1 inh-2 4.7 | DAX1 inh confirm inactive | SF1 mutant ctr inactive
COc1ccc(C(=O)Nc2ccc(/C(C)=N/NC(=O)c3ccncc3)cc2)cc1	none
CCN(CC)CCOC(=O)c1ccc(NC(=O)CCCN2C(=O)/C(=C/c3cccs3)SC2=S)cc1	DAX1 inh-2 6.2 | DAX1 inh confirm 8.5 | SF1 mutant ctr 5.4
CC(=O)Nc1sc(N/N=C\c2ccccc2Cl)nc1-c1cccs1	none
CCOC(=O)c1c(C)[nH]c(C2=NNC(=Nc3ccccc3)SC2)c1C	none
Brc1ccc(-c2csc(N3CCCCCC3)n2)cc1	none
CC(=O)c1sc(Nc2ccccc2)nc1C	none (no result: DAX1 inh-1)
Cc1sc2nc(CN3CCOCC3)nc(NS(=O)(=O)c3ccc4c(c3)OCCO4)c2c1C	none
Cc1cc(OCCCC(=O)NC2=NCCS2)ccc1Cl	none
Cc1nc2ccc(NC(=O)Cc3ccccc3F)cc2s1	DAX1 inh-2 5.3 | DAX1 inh confirm 11 | SF1 mutant ctr 6.9
COc1ccc2cc(C#N)c(SCC(=O)N3CCCC3)nc2c1	none
Cc1cc(C)cc(OCC(=O)N2N=C(C(F)(F)F)CC2(O)C(C)(C)C)c1 (stereo not drawn)	none
COc1cc(OC)c(NC(=O)c2ccc(F)cc2)cc1Cl	none
CCOC(=O)c1cccc(NC(=O)/C=C/c2ccc3c(c2)OCO3)c1	none
CCN(CC)CCCn1c2c(c(SCC(=O)Nc3cccc(C)c3C)nc1=O)CCC2	DAX1 inh-2 7.2 | DAX1 inh confirm 7.7 | SF1 mutant ctr 6.3
Cc1cccc(-c2ccc3[nH]c4c(c3c2)CCN2C[C@@H]([C@H](C)OC(=O)Nc3ccccc3C)[C@@H](N(C)C(=O)Nc3ccccc3C)C[C@@H]42)c1	none
CCCN1CCN(CCCNC(=O)c2ccc3c(c2)NC(=O)c2ccccc2S3)CC1	DAX1 inh-2 6.1 | DAX1 inh confirm 4.4 | SF1 mutant ctr inactive
O=C(Nc1c(C(=O)Nc2cccc(F)c2)oc2ccccc12)c1ccc2c(c1)OCO2	none
O=C(Nc1ccc2c(c1)OCO2)c1cc(C2CC2)on1	DAX1 inh-2 7.0 | DAX1 inh confirm 13 | SF1 mutant ctr 7.8
C=CCC(=O)N1CCCC(CO)(Cc2ccc(F)cc2F)C1 (stereo not drawn)	none
COCCSc1nnc(NC(=O)c2ccc3c(c2)OCO3)s1	none
O=[N+]([O-])c1cccnc1N1CCCCC1	none
